According to PubChem BioAssay (Tox21):
Several values for one entry are separate records, joined by “and”; a condition that tells them apart may be missing. Identical values can stand only once. Inconclusive results are not listed. Some compounds were tested as several samples or in several runs, with calls that do not always agree. Activity calls are given as the source filed them. Calls come from the whole dose curve; as a rule, active = well fitted curve in the direction sought with a large enough effect in the repeat runs; inconclusive = weak or mixed curves; inactive = no such curve, though single readings can be large; an effect the other way counts as inactive or inconclusive. Starred links: 1 amine or outer side, 2 acyl side, 3 side chain; linkers in the order of their positions; H or OH if unused. Positions of bridges follow the written chain, without caps; N, C: chain ends. Non-standard residues stand in square brackets, D forms with d. Residues, ends and D or L forms follow the SMILES beside them. Chains are numbered I, II in the order given. Actinocin(9to1) = Cc1c2oc3c(C)ccc(C(=O)[*:1])c3nc-2c(C(=O)[*:2])c(N)c1=O; NMeV = CN[C@H](C(=O)O)C(C)C; Sar = CNCC(=O)O

Key:
[1] = A CellTox Green Cytotoxicity Assay to monitor cytotoxicity in HEK293 cells - 40 hour (AID 1224871); note: nearly all actives have a fitted effect of over 45% in size; note: potency is the fitted concentration of half-maximal effect
Method in brief: (§1)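 Cytotoxicity was tracked continuously in HEK293 cells by a DNA-binding dye excluded from viable cells. Compounds were transferred in DMSO 5 h after seeding; fluorescence was recorded at intervals up to 40 h.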

[2] = qHTS RealTime-Glo MT Cell Viability Assay in HEK293 cells - 16 hour (AID 1224872); note: nearly all actives have a fitted effect of over 50% in size; note: potency is the fitted concentration of half-maximal effect
Method in brief: (§2)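 Nonlytic real-time viability readout: viable cells convert prosubstrate to NanoLuc substrate, giving luminescence proportional to live cell number. HEK293, 600 cells/well, compound added after 5 h, continuous culture at 37 C.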

[3] = qHTS RealTime-Glo MT Cell Viability Assay in HepG2 cells - 8 hour (AID 1224873); note: nearly all actives have a fitted effect of over 55% in size; note: potency is the fitted concentration of half-maximal effect
Method in brief: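 Real-time viability: cells seeded at 600 per well together with NanoLuc and cell-permeant prosubstrate, compounds added after 5 h incubation. Luminescence tracked at 0, 8, 16, 24, 32 and 40 h of exposure.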

[4] = qHTS RealTime-Glo MT Cell Viability Assay in HEK293 cells - 40 hour (AID 1224874); details: RealTime-Glo luminescence; max response: stronger effect = lower value; note: nearly all actives have a fitted effect of over 50% in size; note: potency is the fitted concentration of half-maximal effect
Method in brief: (§3)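 Nonlytic bioluminescent viability monitoring. HEK293 at 600 cells/well with reagent; 5 h settle; compound transfer by pintool; plates held at 37 C and read at set time points.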

[5] = A CellTox Green Cytotoxicity Assay to monitor cytotoxicity in HEK293 cells - 24 hour (AID 1224875); note: nearly all actives have a fitted effect of over 45% in size; note: potency is the fitted concentration of half-maximal effect
Method in brief: as §1

[6] = A CellTox Green Cytotoxicity Assay to monitor cytotoxicity in HepG2 cells - 16 hour (AID 1224876); note: nearly all actives have a fitted effect of over 45% in size; note: potency is the fitted concentration of half-maximal effect
Method in brief: (§4)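 Real-time, homogeneous cytotoxicity readout: dead-cell DNA staining by CellTox Green in HepG2 monolayers, fluorescence measured at timed intervals up to 40 h of continuous compound exposure.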

[7] = A CellTox Green Cytotoxicity Assay to monitor cytotoxicity in HepG2 cells - 24 hour (AID 1224878); note: nearly all actives have a fitted effect of over 45% in size; note: potency is the fitted concentration of half-maximal effect
Method in brief: as §4

[8] = A CellTox Green Cytotoxicity Assay to monitor cytotoxicity in HepG2 cells - 40 hour (AID 1224879); note: nearly all actives have a fitted effect of over 40% in size; note: potency is the fitted concentration of half-maximal effect
Method in brief: as §4

[9] = qHTS RealTime-Glo MT Cell Viability Assay in HEK293 cells - 0 hour (AID 1224880)
Method in brief: as §3

[10] = A CellTox Green Cytotoxicity Assay to monitor cytotoxicity in HEK293 cells - 32 hour (AID 1224881); note: nearly all actives have a fitted effect of over 40% in size; note: potency is the fitted concentration of half-maximal effect
Method in brief: as §1

[11] = A CellTox Green Cytotoxicity Assay to monitor cytotoxicity in HepG2 cells - 0 hour (AID 1224882); note: nearly all actives have a fitted effect of over 35% in size
Method in brief: as §4

[12] = A CellTox Green Cytotoxicity Assay to monitor cytotoxicity in HepG2 cells - 32 hour (AID 1224883); note: nearly all actives have a fitted effect of over 50% in size; note: potency is the fitted concentration of half-maximal effect
Method in brief: as §4

[13] = A CellTox Green Cytotoxicity Assay to monitor cytotoxicity in HEK293 cells - 8 hour (AID 1224884); note: nearly all actives have a fitted effect of over 35% in size; note: potency is the fitted concentration of half-maximal effect
Method in brief: as §1

[14] = qHTS RealTime-Glo MT Cell Viability Assay in HepG2 cells - 16 hour (AID 1224885); note: nearly all actives have a fitted effect of over 50% in size; note: potency is the fitted concentration of half-maximal effect
Method in brief: (§5)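 Luminescence read-out: viable HepG2 cells reduce a prosubstrate to a NanoLuc substrate, giving a signal proportional to live cell number. Reads taken at 0, 8, 16, 24, 32 and 40 h of compound exposure at 37 C.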

[15] = qHTS RealTime-Glo MT Cell Viability Assay in HEK293 cells - 24 hour (AID 1224886); note: nearly all actives have a fitted effect of over 50% in size; note: potency is the fitted concentration of half-maximal effect
Method in brief: as §2

[16] = qHTS RealTime-Glo MT Cell Viability Assay in HEK293 cells - 8 hour (AID 1224887); note: nearly all actives have a fitted effect of over 50% in size; note: potency is the fitted concentration of half-maximal effect
Method in brief: as §3

[17] = A CellTox Green Cytotoxicity Assay to monitor cytotoxicity in HEK293 cells - 16 hour (AID 1224888); note: nearly all actives have a fitted effect of over 35% in size; note: potency is the fitted concentration of half-maximal effect
Method in brief: as §1

[18] = qHTS RealTime-Glo MT Cell Viability Assay in HepG2 cells - 0 hour (AID 1224889); note: nearly all actives have a fitted effect of over 50% in size
Method in brief: as §5

[19] = A CellTox Green Cytotoxicity Assay to monitor cytotoxicity in HepG2 cells - 8 hour (AID 1224890); note: nearly all actives have a fitted effect of over 45% in size; note: potency is the fitted concentration of half-maximal effect
Method in brief: as §4

[20] = qHTS RealTime-Glo MT Cell Viability Assay in HepG2 cells - 32 hour (AID 1224877); note: nearly all actives have a fitted effect of over 55% in size; note: potency is the fitted concentration of half-maximal effect
Method in brief: as §5
% is set by controls: 0 for no effect and ±100 for the full control effect.

NC(N)=Nc1nc(CSCC/C(N)=N/S(N)(=O)=O)cs1
inactive: Potency [1] | Potency [2] | Potency [3] | max response [4] -7.2% and 0.8% | Potency [5] | Potency [8] | Potency [9] | Potency [10] | Potency [11] | Potency [12] | Potency [13] | Potency [14] | Potency [15] | Potency [16] | Potency [17] | Potency [18] | Potency [19]
3.89 µM (active) and inactive: Potency [7]
4.36 µM (active) and inactive: Potency [6]

CCOc1ccccc1C(N)=O
inactive: Potency [1] | Potency [2] | Potency [3] | max response [4] -15.3% and 4.4% | Potency [5] | Potency [6] | Potency [7] | Potency [8] | Potency [9] | Potency [10] | Potency [11] | Potency [12] | Potency [13] | Potency [15] | Potency [16] | Potency [17] | Potency [18] | Potency [19]

O=S(=O)(O)c1ccc2nc(-c3ccccc3)[nH]c2c1
inactive: Potency [1] | Potency [2] | Potency [3] | max response [4] 4.15% and 2.95% | Potency [5] | Potency [6] | Potency [7] | Potency [8] | Potency [9] | Potency [10] | Potency [11] | Potency [12] | Potency [13] | Potency [14] | Potency [15] | Potency [16] | Potency [17] | Potency [18] | Potency [19]

Cc1c2oc3c(C)ccc(C(=O)N[C@@H]4C(=O)N[C@H](C(C)C)C(=O)N5CCC[C@H]5C(=O)N(C)CC(=O)N(C)[C@@H](C(C)C)C(=O)O[C@@H]4C)c3nc-2c(C(=O)N[C@@H]2C(=O)N[C@H](C(C)C)C(=O)N3CCC[C@H]3C(=O)N(C)CC(=O)N(C)[C@@H](C(C)C)C(=O)O[C@@H]2C)c(N)c1=O (I: T[dV]P[Sar][NMeV] / II: T[dV]P[Sar][NMeV]; ester I:1-I:C, II:1-II:C; linker I:N-II:N via Actinocin(9to1))
inactive: Potency [1] | Potency [5] | Potency [6] | Potency [7] | Potency [9] | Potency [10] | Potency [11] | Potency [13] | Potency [17] | Potency [19]
active: Potency [2] 33.7 nM and 120 nM | Potency [3] 9.5 µM and 10.7 µM | Potency [4] 8.5 nM and 16.9 nM | Potency [12] 21.3 nM | Potency [15] 16.9 nM and 23.9 nM

Nc1cc(Cl)c(-c2cc(Cl)c(N)cc2Cl)cc1Cl
inactive and 54.9 µM (active): Potency [6]
inactive: Potency [1] | Potency [3] | Potency [5] | Potency [20] | Potency [9] | Potency [11] | Potency [13] | Potency [16] | Potency [17] | Potency [18] | Potency [19]
active: Potency [2] 24.5 µM | Potency [4] 6.91 µM and 1.74 µM | Potency [8] 4.36 µM and 54.9 µM | Potency [12] 17.4 µM and 54.9 µM | Potency [15] 11 µM

CCCC(=O)c1ccccc1
inactive: Potency [1] | Potency [2] | Potency [3] | max response [4] 2.03% | Potency [5] | Potency [6] | Potency [7] | Potency [8] | Potency [9] | Potency [10] | Potency [11] | Potency [12] | Potency [13] | Potency [14] | Potency [15] | Potency [16] | Potency [17] | Potency [19]

O=C1CC2(CCCC2)CC(=O)N1CCCCN1CCN(c2ncccn2)CC1
49 µM (active) and inactive: Potency [15]
active: Potency [4] 27.5 µM
38.9 µM (active) and inactive: Potency [8]
43.6 µM (active) and inactive: Potency [2] | Potency [12]
inactive: Potency [1] | Potency [3] | Potency [5] | Potency [6] | Potency [20] | Potency [9] | Potency [11] | Potency [13] | Potency [14] | Potency [16] | Potency [17] | Potency [18] | Potency [19]

CCCCCCCCCCCC[N+](C)(C)C
inactive: Potency [2] | Potency [3] | Potency [5] | Potency [9] | Potency [11] | Potency [13] | Potency [14] | Potency [16] | Potency [17] | Potency [18] | Potency [19]
active: Potency [1] 54.8 µM and 17.4 µM and 54.9 µM | Potency [4] 4.35 µM and 9.77 µM | Potency [6] 43.6 µM | Potency [7] 54.8 µM and 54.9 µM and 49 µM | Potency [8] 43.5 µM and 43.6 µM and 38.9 µM | Potency [10] 54.8 µM and 17.4 µM and 30.9 µM | Potency [12] 43.5 µM and 49 µM and 43.6 µM | Potency [15] 4.89 µM

COc1ccc(CCN2CCC(Nc3nc4ccccc4n3Cc3ccc(F)cc3)CC2)cc1
active: Potency [1] 11.2 µM and 23.9 µM | Potency [2] 8.9 µM and 9.52 µM | Potency [3] 35.4 µM and 23.9 µM | Potency [4] 5.62 µM and 10.7 µM | Potency [5] 17.8 µM and 23.9 µM | Potency [6] 31.6 µM and 21.3 µM | Potency [20] 15.8 µM and 10.7 µM | Potency [8] 15.8 µM and 8.49 µM | Potency [12] 19.9 µM and 9.52 µM | Potency [13] 44.6 µM and 26.8 µM | Potency [14] 28.1 µM and 21.3 µM | Potency [15] 6.3 µM and 10.7 µM | Potency [16] 12.6 µM and 9.52 µM | Potency [17] 35.4 µM and 26.8 µM | Potency [19] 39.8 µM and 23.9 µM
inactive: Potency [9] | Potency [11]

O=C(O)c1cc(Cl)cc(Cl)c1
inactive: Potency [1] | Potency [2] | Potency [3] | max response [4] 8.11% | Potency [5] | Potency [6] | Potency [7] | Potency [8] | Potency [9] | Potency [10] | Potency [11] | Potency [12] | Potency [13] | Potency [14] | Potency [15] | Potency [16] | Potency [17] | Potency [18] | Potency [19]

CCCN[C@H]1CCc2nc(N)sc2C1
inactive: Potency [1] | Potency [2] | Potency [3] | max response [4] -11% | Potency [5] | Potency [6] | Potency [7] | Potency [8] | Potency [9] | Potency [10] | Potency [11] | Potency [12] | Potency [13] | Potency [14] | Potency [15] | Potency [16] | Potency [17] | Potency [19]

O=C(O[C@@H]1Cc2c(O)cc(O)cc2O[C@@H]1c1cc(O)c(O)c(O)c1)c1cc(O)c(O)c(O)c1
active: Potency [2] 11.9 µM | Potency [4] 7.48 µM | Potency [15] 10.6 µM
inactive: Potency [1] | Potency [3] | Potency [5] | Potency [6] | Potency [7] | Potency [8] | Potency [9] | Potency [11] | Potency [12] | Potency [13] | Potency [17] | Potency [18] | Potency [19]
